DAX1 StAR inh: blocks DAX1 repression of SF-1 activated StAR promoter. HEK293T StAR-luciferase reporter, SF-1/DAX-1 repression relief. inhibition, % at 6.8 µM. 1.1% of 370,000 active;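 active = inhibition above the mean over all tested compounds plus 3 SD, cut at about 3.6% in these data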;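 note: higher inhibition means more luminescence from relief of DAX-1 repression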
ssDAF12 agonist: activates DAF-12 receptor from parasite S. stercoralis | HEK293 ssDAF-12/GRIP1 lit1-tk-luc reporter, luminescence; % of 3 µM dafachronic acid response | activation, % at 6.8 µM | 1% of 370,000 active;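 active = activation above the mean over all tested compounds plus 3 SD, cut at about 0.9% in these data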
hgDAF12 agonist: agonists of H. glycines DAF-12 nuclear receptor. HEK293 GAL4-hgDAF12 UAS-luciferase reporter, agonist luminescence; normalized to butyrate control. AID 687014. 1.8% of 370,000 active. activation, % at 6.8 µM;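 active = activation above a cutoff set at the mean of all screened compounds plus 3 SD, cut at about 10% in these data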
hcDAF12 agonist: H. contortus DAF-12 activation, primary screen | HEK293 hcDAF-12 lit1-tk-luc reporter, luminescence; 0% DMSO, 100% Δ7-dafachronic acid | activation, % at 6.8 µM | 1.4% of 370,000 active;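 active = activation above the mean of all tested compounds plus 3 SD, cut at about 5.5% in these data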
SMARCA2 activ: increases SMARCA2 function in MMTV reporter cells | MG213 cells, MMTV-luciferase reporter, dexamethasone, overnight | activation, % at 9.1 µM | 1% of 370,000 active | AID 652017; in the data active = activation above about 7.8%
LXRb hcDAF ctr: activates human LXR-beta, counter-screen for hcDAF-12 agonists | activation, % at 6.8 µM | HEK293 Gal4-LXR tk-luc reporter, luminescence, 24 h; normalized: DMSO 0%, positive control 100% | shares compounds with hcDAF12 agonist | 3,400 tested, under 10 active | AID 743027;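 active = mean percent activation of the reporter above a cutoff set as the average over tested compounds plus their standard deviation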
Target sequence (P55055 whole entry, looked up, the tested form may be a part): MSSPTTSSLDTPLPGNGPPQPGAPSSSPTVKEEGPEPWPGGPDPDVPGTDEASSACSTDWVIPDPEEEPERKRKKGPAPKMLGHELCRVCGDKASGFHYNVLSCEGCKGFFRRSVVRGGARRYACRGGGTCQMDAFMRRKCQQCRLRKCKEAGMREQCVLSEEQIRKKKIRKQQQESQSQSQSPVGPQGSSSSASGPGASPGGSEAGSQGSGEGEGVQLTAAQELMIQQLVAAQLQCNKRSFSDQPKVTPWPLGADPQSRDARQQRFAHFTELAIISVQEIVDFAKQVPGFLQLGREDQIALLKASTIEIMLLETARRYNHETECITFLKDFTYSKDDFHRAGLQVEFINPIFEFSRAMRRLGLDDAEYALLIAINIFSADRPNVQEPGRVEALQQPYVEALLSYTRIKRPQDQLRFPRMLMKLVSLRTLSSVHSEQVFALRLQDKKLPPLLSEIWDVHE
hcDAF12 ag: confirmation of H. contortus DAF-12 agonists; 61% of 3,400 active; shares compounds with hcDAF12 agonist; HEK293 hcDAF-12 lit1-tk-luc reporter, luminescence; % of Δ7-dafachronic acid response; AID 743032; activation, % at 6.8 µM;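 active = mean activation across triplicate tests above the threshold derived from the earlier primary screen, cut at about 5.5% in these data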
hgDAF12 conf: confirmation of H. glycines DAF-12 agonists | activation, % at 6.8 µM | shares compounds with hgDAF12 agonist | HEK293 GAL4-hgDAF12 luciferase reporter, agonist mode; percent of butyrate response | 80% of 3,300 active;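 active = mean activation over triplicate wells above the hit cutoff derived from the earlier primary screen, cut at about 11% in these data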
LXR ag 2: activates human LXR-beta, counter-screen for DAF-12 agonists | activation, % at 6.8 µM | 3,300 tested, under 10 active | shares compounds with hgDAF12 agonist | HEK293 Gal4-LXR luciferase reporter, 24 h;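 active = mean activation of the triplicate above a set limit carried over from the primary screen, none filed active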
Large screens that a line does not name were inactive (follow-up assays come after a bar, where shown). Most compounds without a hit are left out; they make up all but 4.2% or so of the library.

Cc1ccc(O)c(-c2cc(-c3cccc(F)c3)n[nH]2)c1	none
CCn1c(SCC(=O)N2CCCCCC2)nc2c([nH]c3ccccc32)c1=O	none
O=C(CC(Nc1ccccc1)C(=O)O)c1ccccc1 (stereo unspecified)	none
Cc1ccc2oc(-c3ccc(C)c(NC(=S)NC(=O)c4cccs4)c3)nc2c1	DAX1 StAR inh 3.9, ssDAF12 agonist 2.6, hgDAF12 agonist 14, hcDAF12 agonist 11 | LXRb hcDAF ctr inactive | hcDAF12 ag 8.9 | hgDAF12 conf 14 | LXR ag 2 inactive
Cc1cccc(C)c1NC(=O)C1(C)CCC(=O)N1CCCn1ccnc1 (stereo unspecified)	none
O=C1CC(c2ccccc2)CC(O)=C1C=NCC1CCCO1 (stereo unspecified)	none
COc1ccc(-c2cc3nnc(-c4ccccc4)nc3s2)cc1	none
O=C1C(=Cc2cccs2)C(=O)c2ccccc21	none
O=C(O)c1ccc(N/N=C/c2ccc(F)c(F)c2)cc1	hgDAF12 agonist 18, hcDAF12 agonist 11 | LXRb hcDAF ctr inactive | hcDAF12 ag 8.2 | hgDAF12 conf 16 | LXR ag 2 inactive
O=C(Nc1ccncc1)Nc1ccc(Br)cc1Cl	none
COc1cccc(C(=O)O/N=C(\N)c2ccc(C)cc2)c1	hgDAF12 agonist 16, hcDAF12 agonist 9.7 | LXRb hcDAF ctr inactive | hcDAF12 ag 7.2 | hgDAF12 conf 20 | LXR ag 2 inactive
O=C(/C=C/c1ccc(-c2ccccc2[N+](=O)[O-])o1)c1ccco1	hcDAF12 agonist 7.9 | LXRb hcDAF ctr inactive | hcDAF12 ag inactive
Oc1cccc(/C=C/c2ccc3cccc(O)c3n2)c1	DAX1 StAR inh 3.6, ssDAF12 agonist 4.7, hgDAF12 agonist 23, hcDAF12 agonist 26 | LXRb hcDAF ctr inactive | hcDAF12 ag 21 | hgDAF12 conf 28 | LXR ag 2 inactive
Cn1cc(/C=C/C(=O)c2ccccc2)c2ccccc21	ssDAF12 agonist 1.4, hgDAF12 agonist 14, hcDAF12 agonist 12 | LXRb hcDAF ctr inactive | hcDAF12 ag 13 | hgDAF12 conf 22 | LXR ag 2 inactive
Cc1ccc(NC(=O)N2CCc3ccccc32)cc1	DAX1 StAR inh 3.7, ssDAF12 agonist 1.1, hgDAF12 agonist 15, hcDAF12 agonist 10 | LXRb hcDAF ctr inactive | hcDAF12 ag 11 | hgDAF12 conf 23 | LXR ag 2 inactive
COC(=O)c1cc(-c2ccc3ccccc3c2)c(=O)n2c1CCC2	none
Cc1ccc(OC(=O)N2CCOCC2)cc1	none
O=C(Nc1ccc(Cl)cc1)C1CCCN1S(=O)(=O)c1cccnc1 (stereo unspecified)	none
CC(=O)Nc1ccc(NC(=O)CSc2nnc(NC(=O)c3ccccc3F)s2)cc1	hgDAF12 agonist 17, hcDAF12 agonist 7.1 | LXRb hcDAF ctr inactive | hcDAF12 ag 7.2 | hgDAF12 conf 13 | LXR ag 2 inactive
CC(C)c1ccc(OC[C@@H](O)CN2CCC(C(O)(c3ccccc3)c3ccccc3)CC2)cc1	none
Clc1ccc(-c2nsc(N3CCOCC3)n2)c(Cl)c1	hgDAF12 agonist 16, hcDAF12 agonist 8.6 | LXRb hcDAF ctr inactive | hcDAF12 ag inactive | hgDAF12 conf 16 | LXR ag 2 inactive
O=C(Nc1nccs1)C1Cc2ccccc2CN1S(=O)(=O)c1ccc(F)cc1 (stereo unspecified)	hgDAF12 agonist 11.6, hcDAF12 agonist 10.7 | LXRb hcDAF ctr inactive | hcDAF12 ag 7.7
COc1nc(C)ccc1-c1noc(-c2cccs2)n1	hgDAF12 agonist 14, hcDAF12 agonist 8.4 | LXRb hcDAF ctr inactive | hcDAF12 ag 6.2 | hgDAF12 conf 16 | LXR ag 2 inactive
Cc1c(C(=O)Nc2nc3ccccc3[nH]2)oc2c(Cl)cccc12	ssDAF12 agonist 1.0, hcDAF12 agonist 8.7 | LXRb hcDAF ctr inactive | hcDAF12 ag 9.2
O=C(Nc1ccc2[nH]ccc2c1)c1ccc(F)cc1	ssDAF12 agonist 1.5, hgDAF12 agonist 16, hcDAF12 agonist 8.2 | LXRb hcDAF ctr inactive | hcDAF12 ag 5.9 | hgDAF12 conf 20 | LXR ag 2 inactive
COC(=O)c1cc(=O)n(Cc2ccco2)c(=Nc2ccccc2)s1	none
CCC(=O)N[C@@H]1CC[C@@H](CCNC(=O)Nc2ccc(F)cc2)O[C@@H]1CO	none
CCCCOCCCNC(=O)C[C@H]1C[C@@]2(C(=O)OC)C(=C[C@H](C(C)C)O[C@@H]2C2CC2)N(Cc2ccccc2)C1=O	none
COc1ccccc1C(=O)NNC(=S)Nc1ccccc1	hcDAF12 agonist 11 | LXRb hcDAF ctr inactive | hcDAF12 ag 9.0
COc1cccc(-c2nc3ccccc3s2)c1	DAX1 StAR inh 4.4, ssDAF12 agonist 1.7, hgDAF12 agonist 17, hcDAF12 agonist 15 | LXRb hcDAF ctr inactive | hcDAF12 ag 11 | hgDAF12 conf 27 | LXR ag 2 inactive
Cc1cc(NC(=O)c2ccc(C(C)(C)C)cc2)no1	hgDAF12 agonist 15, hcDAF12 agonist 7.2 | LXRb hcDAF ctr inactive | hcDAF12 ag 5.6 | hgDAF12 conf 21 | LXR ag 2 inactive
CCCC(=O)N1CCC[C@]2(CC[C@H](CCC(=O)OCC)O2)C1	none
CCCCCCC/C=C(\C)[C@@H](O)[C@@H](C)C(=O)N1CCC[C@@H]1C(=O)O[C@H](C(=O)O[C@@H](C)C(=O)O)[C@@H](C)CC	none (no result: DAX1 StAR inh, SMARCA2 activ)
CC(C)c1nc2sc3c(c2c(=O)o1)CCCC3	none
Cn1c(N/N=C/c2cc3ccccc3nc2Cl)nc2ccccc21	ssDAF12 agonist 1.4, hgDAF12 agonist 15, hcDAF12 agonist 12 | LXRb hcDAF ctr inactive | hcDAF12 ag 11 | hgDAF12 conf 17 | LXR ag 2 inactive
C[C@H](NC(=O)c1cc2cc(Cl)ccc2n1C)C(=O)N1CCC(C(=O)O)CC1	none
O=C1C(=O)c2ccccc2C(O)=C1c1ccccc1F	none
COc1cccc(N(C(=O)c2nc3nccc(C)n3n2)c2nc3ccccc3s2)c1	DAX1 StAR inh 4.0, ssDAF12 agonist 1.1, hgDAF12 agonist 20, hcDAF12 agonist 8.4 | LXRb hcDAF ctr inactive | hcDAF12 ag inactive | hgDAF12 conf 16 | LXR ag 2 inactive
Brc1cccc(-c2n[nH]c(-c3ccccc3)n2)c1	ssDAF12 agonist 1.8, hgDAF12 agonist 14, hcDAF12 agonist 12 | LXRb hcDAF ctr inactive | hcDAF12 ag 9.6 | hgDAF12 conf 21 | LXR ag 2 inactive
COc1ccc(C)cc1NC(=O)n1ncc2cc(Cl)ccc21	hcDAF12 agonist 7.4 | LXRb hcDAF ctr inactive | hcDAF12 ag inactive

Source: PubChem
